G9a block: G9a (human) methyltransferase inhibition; Q96KQ7; G9a H3K9 monomethylation, AlphaScreen, 2 h; Potency, µM (highest dose often 102 µM), inactives show at the highest dose activity, negative = inhibition, hits mostly inhibitors; 350,000 compounds, 8.8% hits; note: potency is the fitted concentration of half-maximal effect; % is set by controls: 0 for no effect and ±100 for the full control effect; nearly all actives have a fitted effect of over 75% in size
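Chemiluminescent proximity detection of H3K9 monomethylation, read after 10 min bead incubation in the dark. Reaction: 20 nM G9a, 500 nM biotin-H3K9 peptide, 20 uM SAM cofactor, 2 h, room temperature, following 15 min enzyme-compound preincubation.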
HP1b chromo inh: blocks HP1-beta chromodomain binding to methylated histone tails | P83916 | AlphaScreen HP1-beta / biotin-H3K9me3 peptide binding | Potency, µM (top dose mostly 114 µM), without a hit: top-dose activity change, negative = inhibition, usual class: inhibitors | 390,000 compounds, 0.56% hits | AID 540317; note: potency is the fitted concentration of half-maximal effect; nearly all actives have a fitted effect of over 70% in size
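AlphaScreen: HP1-beta (50 nM) preformed 30 min with biotin-H3(1-18)K9me3 peptide (50 nM) in PBS pH 7.4, 0.01% Tween-20. Compound added for 30 min at RT, then streptavidin donor/nickel chelate acceptor beads (10 ug/mL) for 30 min.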
JMJD2A Tudor: JMJD2A Tudor domain (human) inhibition. 390,000 compounds, 4.4% hits. AlphaScreen JMJD2A-Tudor / H3K4me3 peptide binding. AID 504339. Potency, µM (highest dose often 114 µM), for inactives: top-dose activity change, negative = inhibition, actives largely listed as inhibitors; note: potency is the fitted concentration of half-maximal effect; % is set by controls: 0 for no effect and ±100 for the full control effect; nearly all actives have a fitted effect of over 50% in size
CtBP-E1A inh: blocks the CtBP interaction with E1A. AlphaScreen GST-E1A/His-CtBP binding, 1536-well; hits give low values. activity change, % (no concentration beside the values). 340,000 compounds, 0.49% hits. AID 651724; in the data active = activity change below about -65%; inconclusive = mostly about -30% to -63%; note: % is set by controls: 0 for no effect and ±100 for the full control effect
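Protein mix (5X: 125 nM each GST-E1A, His-CtBP) was incubated with pinned compound 2 h at 37 deg C in dark, in 50 mM Tris pH 8.0 buffer with 300 mM NaCl. Glutathione donor and nickel acceptor beads followed; AlphaScreen signal read after 1 h.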
Six1-Eya2 blk: inhibitors of human Six1/Eya2 interaction; activity change, % (concentration not given with the values); AlphaScreen GST-Six1/His-Eya2 binding, biochemical; hits give low values; 360,000 compounds, 0.56% hits; Q15475+O00167; in the data active = activity change below about -65%; inconclusive = mostly about -30% to -63%; note: % is set by controls: 0 for no effect and ±100 for the full control effect
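Homogeneous AlphaScreen proximity assay pairing GST-Six1 with His-tagged Eya2 (added as 5X mix: 250 nM and 500 nM) in 50 mM Tris pH 8.0, 300 mM NaCl, 1 mM TCEP. Glutathione donor and nickel acceptor beads; 1 h, 37 °C, dark.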
BAZ2B block: inhibitors of human BAZ2B bromodomain; Q9UIF8; 360,000 compounds, 4.4% hits; AID 504333; Potency, µM (top dose mostly 114 µM), without a hit: top-dose activity change, negative = inhibition, hits mostly inhibitors; AlphaScreen BAZ2B-H3K14Ac peptide displacement; note: potency is the fitted concentration of half-maximal effect; % is set by controls: 0 for no effect and ±100 for the full control effect; nearly all actives have a fitted effect of over 60% in size
Target sequence (Q9UIF8 whole entry, looked up): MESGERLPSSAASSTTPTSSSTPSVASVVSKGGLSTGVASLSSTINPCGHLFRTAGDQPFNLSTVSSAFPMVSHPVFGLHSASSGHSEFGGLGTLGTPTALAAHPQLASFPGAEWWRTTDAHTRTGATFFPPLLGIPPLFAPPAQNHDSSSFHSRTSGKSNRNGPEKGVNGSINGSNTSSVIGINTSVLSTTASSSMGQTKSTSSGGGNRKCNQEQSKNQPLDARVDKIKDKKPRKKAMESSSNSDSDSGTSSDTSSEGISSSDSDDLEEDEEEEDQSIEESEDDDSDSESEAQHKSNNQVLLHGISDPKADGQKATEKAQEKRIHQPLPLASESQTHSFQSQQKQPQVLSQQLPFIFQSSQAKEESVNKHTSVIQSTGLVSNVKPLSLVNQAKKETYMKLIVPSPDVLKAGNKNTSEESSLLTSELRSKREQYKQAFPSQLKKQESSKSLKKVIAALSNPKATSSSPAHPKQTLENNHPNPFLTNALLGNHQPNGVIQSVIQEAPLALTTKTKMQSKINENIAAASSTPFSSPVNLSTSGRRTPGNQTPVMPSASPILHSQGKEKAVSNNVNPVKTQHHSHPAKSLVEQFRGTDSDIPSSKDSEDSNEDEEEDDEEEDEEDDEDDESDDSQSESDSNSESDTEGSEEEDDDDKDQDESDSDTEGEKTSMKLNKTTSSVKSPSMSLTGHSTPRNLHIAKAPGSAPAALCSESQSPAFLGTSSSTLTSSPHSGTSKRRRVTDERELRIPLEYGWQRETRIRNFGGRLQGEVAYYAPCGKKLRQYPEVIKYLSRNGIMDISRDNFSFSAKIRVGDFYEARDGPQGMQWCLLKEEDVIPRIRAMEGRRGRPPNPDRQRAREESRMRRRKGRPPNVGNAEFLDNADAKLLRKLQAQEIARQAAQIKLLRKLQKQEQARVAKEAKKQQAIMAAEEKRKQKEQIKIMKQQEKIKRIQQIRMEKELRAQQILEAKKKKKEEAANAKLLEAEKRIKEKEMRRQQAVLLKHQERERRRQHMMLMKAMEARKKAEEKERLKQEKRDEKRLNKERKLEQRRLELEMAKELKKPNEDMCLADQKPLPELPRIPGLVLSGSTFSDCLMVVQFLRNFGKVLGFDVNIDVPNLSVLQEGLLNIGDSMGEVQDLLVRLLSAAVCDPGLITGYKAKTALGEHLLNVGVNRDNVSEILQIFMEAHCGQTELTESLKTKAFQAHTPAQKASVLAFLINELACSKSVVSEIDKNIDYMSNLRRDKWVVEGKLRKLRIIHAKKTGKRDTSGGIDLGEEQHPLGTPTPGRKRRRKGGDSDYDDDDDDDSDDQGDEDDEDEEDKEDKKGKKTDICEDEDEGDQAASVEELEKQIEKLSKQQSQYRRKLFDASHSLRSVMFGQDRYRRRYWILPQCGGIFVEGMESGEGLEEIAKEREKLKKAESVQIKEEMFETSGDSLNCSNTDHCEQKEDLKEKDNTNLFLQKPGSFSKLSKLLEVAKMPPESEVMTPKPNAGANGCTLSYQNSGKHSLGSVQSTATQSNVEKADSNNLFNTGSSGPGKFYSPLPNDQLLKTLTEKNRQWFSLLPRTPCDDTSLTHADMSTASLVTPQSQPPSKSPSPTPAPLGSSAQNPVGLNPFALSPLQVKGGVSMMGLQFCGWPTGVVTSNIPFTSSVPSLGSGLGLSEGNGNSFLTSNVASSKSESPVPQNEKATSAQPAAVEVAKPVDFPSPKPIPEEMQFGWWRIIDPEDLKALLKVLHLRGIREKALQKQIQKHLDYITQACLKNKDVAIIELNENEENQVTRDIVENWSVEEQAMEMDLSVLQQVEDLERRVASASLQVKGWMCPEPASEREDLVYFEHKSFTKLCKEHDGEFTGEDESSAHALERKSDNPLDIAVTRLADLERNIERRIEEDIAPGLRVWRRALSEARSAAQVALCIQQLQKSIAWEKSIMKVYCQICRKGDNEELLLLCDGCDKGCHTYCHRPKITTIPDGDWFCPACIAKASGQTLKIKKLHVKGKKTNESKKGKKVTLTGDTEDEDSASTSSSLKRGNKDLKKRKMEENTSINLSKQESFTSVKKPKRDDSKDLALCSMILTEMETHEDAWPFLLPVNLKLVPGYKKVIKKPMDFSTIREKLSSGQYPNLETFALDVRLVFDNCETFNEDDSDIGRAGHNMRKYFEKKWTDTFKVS
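BAZ2B (50 nM) with biotin-H3(5-23)K14Ac peptide (50 nM) in PBS pH 7.4, 0.01% Tween-20, preformed 30 min, then compound 30 min at room temperature; top concentration 110uM. AlphaScreen streptavidin donor/nickel chelate acceptor beads (10 ug/mL final), 20 min dark, signal read.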
* = called active by the depositor; ? = inconclusive; nt = not tested or not shown; ! = not confirmed by another sample; [ ] = another dose, or the depositor's remark. Shown are actives, neighbours in structure and some others; about 10% of the full set was active somewhere. Unless noted, calls come from the whole dose curve; as a rule, active = well fitted inhibition curve with a large enough effect; inconclusive = small, poorly fitted or top-dose-only effect; inactive = no such curve, though single readings can be large or run the other way.

SMILES	G9a block	HP1b chromo inh	JMJD2A Tudor	CtBP-E1A inh	Six1-Eya2 blk	BAZ2B block
Cc1cc(N2CCCC2)ccc1C=C(C#N)C#N	17.6%[59 µM]	40.0%	-2.8%	1.5	3.2	-18.9%
Cc1[nH]c2ccc(OCc3ccccc3)cc2c1CCN	50.1µM*	?	?	?	?	?
CNc1ccc2oc(C[C@H]3O[C@@]4(CC[C@H]3C)O[C@H]([C@H](C)C(=O)c3ccc[nH]3)[C@H](C)C[C@H]4C)nc2c1C(=O)O	-20.1%[59 µM]	17.4%	?	-12.9	-8.1	-10.4%
O=C(O)Cc1ccccc1	18.9%[59 µM]	nt	nt	nt	nt	nt
C[N+]1=C(/C=C/Nc2ccccc2)C(C)(C)c2ccccc21	?	16.2%	-14.1%	0.9	-0.4	-33.1%
Cc1ccc2[nH]c3c(c2c1)CN(C(=O)CN1C[C@H]2C[C@@H](C1)c1cccc(=O)n1C2)CC3	50.1µM*	57.9%	-25.2%	25.5	15.7	-27.3%
CCN(CC)c1ccc(/C=C2\C(=O)NC(=S)N(c3ccc(OC)cc3OC)C2=O)o1	nt	-15.1%	-25.7%	-0.2	5.8	nt
O=C1NC(=O)N(c2cccc(F)c2)C(=O)/C1=C/c1ccc(N2CCOCC2)cc1	nt	46.8%	-8.6%	nt	-3.4	-6.5%
C=Cn1ccnc1P(=S)(c1c(C)nn(-c2ccccc2)c1C)c1nccn1C=C	50.1µM*	28.0%	-22.7%	14.1	-3.8	-34.6%
O=C(Nc1ccccc1)c1c(O)[nH]c(=S)[nH]c1=O	nt	78.7%	?	0.5	16.8	nt
COC(=O)Cn1cc(/C=C2\C(=O)NC(=O)N(c3ccc(OC)cc3)C2=O)c2ccccc21	27.5%[0.501 µM]	-5.2%	4.2%	0.9	4.3	-3.8%
CCOc1ccc(C(=O)Nc2ccc3nc(SCCOc4ccccc4)sc3c2)cc1	2.2%[59 µM]	35.5%	-1.0%	nt	nt	?
CN1C(=O)C(Cc2ccccc2)C(=O)N(C)C1=O	nt	17.5%	-18.8%	2.1	1.7	nt
COc1ccc(N2C(=O)NC(=O)/C(=C\c3cn(C)c4ccccc34)C2=O)cc1	25.0%[0.501 µM]	29.8%	-14.1%	nt	-13.0	-9.3%
COc1ccc(CNCC(=O)N2CCC3(CC2)OCCO3)cc1	22.4µM*	?	12.6µM*	5.1	6.9	35.5µM*
CC(C)CN1CCC2(CC1)CCN(C(=O)Oc1ccccc1)CC2	-6.9%[12.7 µM]	nt	nt	nt	nt	nt
COc1ccc(OCc2n[nH]c(=S)n2Cc2ccco2)cc1	2.82µM*	?	?	-5.1	5.1	?
CCOC(=O)CC(NC(=O)C(Cc1ccc(N(CCCl)CCCl)cc1)NC(C)=O)C(=O)OCC (centres undefined)	nt	?	12.6µM*	5.5	3.4	20µM*
CCN(CCCNS(=O)(=O)c1ccc2c(c1)oc(=O)n2C)c1cccc(C)c1	14.1µM*	?	15.8µM*	-26.0	-24.8	-32.1%
CNc1ccc2nc3ccccc3[n+](C)c2c1	-33.3%[2.33 µM]	?	-33.3%	nt	-75.3*	35.5µM*
C#C[C@]1(O)CC[C@H]2[C@@H]3CCC4=Cc5nc6nc7ccccc7n6cc5C[C@]4(C)[C@H]3CC[C@@]21C	25.1µM*	40.1%	-6.5%	-17.0	0.0	2.9%
COc1ccc(CCNCc2cccc(C(F)(F)F)c2)cc1OC	11.2µM*	-7.3%	44.7µM*	nt	0.6	50.1µM*
O=C1NC(=O)C(=Cc2ccc(-c3ccc(F)cc3O)o2)C(=O)N1	7.08µM*	-16.3%	?	5.7	2.5	56.2µM*
O=C1N=C(N2CCCCC2)SC1=C1CCCCC1	25.1µM*	36.0%	2.9%	-0.7	-2.2	-3.6%
CC(=O)c1c(O)n(C)c(=S)n(-c2ccccc2)c1=O	24.1%[59 µM]	31.0%	-7.1%	2.7	2.3	0.8%
SMILES	G9a block	HP1b chromo inh	JMJD2A Tudor	CtBP-E1A inh	Six1-Eya2 blk	BAZ2B block
C=CCN	14.7%[59 µM]	nt	nt	nt	nt	nt
COc1ccccc1N1CCN(Cc2c(F)cccc2Cl)CC1	?	29.4%	3.2%	3.1	-1.3	?
COc1ccccc1CCNCc1cccc(C(F)(F)F)c1	70.8µM*	11.8%	-31.2%	7.7	2.8	7.8%
COc1ccc(Nc2c(-c3cc(Br)ccc3O)nc3ncccn23)cc1OC	10µM*	?	20µM*	nt	nt	14.1µM*
COc1cc(C=C2C(=O)NC(=O)NC2=O)cc(OC)c1OC	22.3%[2.33 µM]	18.9%	-8.7%	nt	3.9	-9.9%
C=CCN1C(=O)/C(=C/c2ccc(N3CCOCC3)o2)C(=O)NC1=S	?	6.8%	-11.6%	0.5	-9.5	?
CC(C)C1(C)N=C(c2nc3ccccc3cc2C(=O)O)NC1=O (centres undefined)	7.8%[2.33 µM]	30.0%	-21.4%	9.6	4.3	-36.2%
CC1[C@H]2Cc3ccc(O)cc3[C@]1(C)CCN2CCc1ccccc1 (some centres undefined)	nt	38.7%	-16.6%	-7.9	0.8	nt
COc1ccc(OC)c(N=Cc2c(O)[nH]c(=O)[nH]c2=O)c1	-28.0%	32.0%	-9.4%	nt	-10.3	-16.8%
COc1ccccc1N1CCN(Cc2ccccc2F)CC1	-44.2%[2.33 µM]	?	6.31µM*	10.9	-2.9	44.7µM*
Cc1ccc(N)c(C(=O)c2ccc(Br)cc2)c1	15.8µM*	?	28.2µM*	-24.3	?	39.8µM*
CCOc1cc(C=C2C(=O)NC(=S)NC2=O)ccc1O	nt	?	31.6µM*	-12.5	-0.8	nt
Clc1ccc([C@@H](OCCN2CCCCC2)c2ccccc2)cc1	5.5%[21.5 µM]	nt	nt	nt	nt	nt
Cc1ccccc1-c1ccc2n1Cc1cnnn1-c1ccccc1-2	nt	?	50.1µM*	?	?	nt
CC(Cc1ccccc1)NCC(=O)Nc1cc(N(C)C)nc2ccccc12 (centres undefined)	?	?	1.12µM*	8.7	7.3	35.5µM*
CC[C@H]1CC2CN3CCc4c([nH]c5cc(OC)ccc45)[C@](C(=O)OC)(C2)[C@H]13	nt	-27.5%	39.8µM*	-23.8	-28.2	nt
COc1cc2[nH]c(=O)n(-c3cccc(Cl)c3)c(=O)c2cc1OC	1.6%[12.7 µM]	35.8%	-2.5%	-1.5	-3.2	10.9%

Screening data: PubChem, National Center for Advancing Translational Sciences (NCATS)
